# Measurements published in the supplement of paper PMC8728848.
# Only a selection was taken, and the strongest signals are over-represented in it overall.
# How the values were obtained:
# Assay in all cases: glycan array binding signal (z-score within array); higher = stronger binding
# Conditions in all cases: glycan notation: IUPAC condensed, linker removed
# [1] = molecular target: Gal(b1-4)GlcNAc(b1-3)Gal(b1-4)GlcNAc(b1-3)Gal(b1-4)GlcNAc(b1-2)Man(a1-3)[Gal(b1-4)GlcNAc(b1-3)Gal(b1-4)GlcNAc(b1-3)Gal(b1-4)GlcNAc(b1-2)Man(a1-6)]Man(b1-4)GlcNAc(b1-4)GlcNAc
# In short: (§1)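 Glycan array data were curated from 3228 arrays in the Consortium for Functional Glycomics database and kept only where the protein sequence was available. Glycan names were converted to IUPAC-condensed notation, and columns mapping to the same glycan were averaged. The binding signal is a within-array Z-score, averaged across arrays of the same protein sequence at different concentrations or buffers and across linkers. Negative Z-scores can be read as non-binding.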
# [2] = molecular target: Gal(b1-4)GlcNAc(b1-3)Gal(b1-4)GlcNAc(b1-3)Gal(b1-4)GlcNAc(b1-3)Gal(b1-4)GlcNAc(b1-2)Man(a1-3)[Gal(b1-4)GlcNAc(b1-3)Gal(b1-4)GlcNAc(b1-3)Gal(b1-4)GlcNAc(b1-3)Gal(b1-4)GlcNAc(b1-2)Man(a1-6)]Man(b1-4)GlcNAc(b1-4)[Fuc(a1-6)]GlcNAc
# In short: as §1
# [3] = molecular target: Gal(b1-4)GlcNAc(b1-3)Gal(b1-4)GlcNAc(b1-3)Gal(b1-4)GlcNAc(b1-3)Gal(b1-4)GlcNAc(b1-2)[Gal(b1-4)GlcNAc(b1-3)Gal(b1-4)GlcNAc(b1-3)Gal(b1-4)GlcNAc(b1-3)Gal(b1-4)GlcNAc(b1-6)]Man(a1-6)[Gal(b1-4)GlcNAc(b1-3)Gal(b1-4)GlcNAc(b1-3)Gal(b1-4)GlcNAc(b1-3)Gal(b1-4)GlcNAc(b1-2)Man(a1-3)]Man(b1-4)GlcNAc(b1-4)[Fuc(a1-6)]GlcNAc
# In short: as §1
# [4] = molecular target: Gal(b1-4)GlcNAc(b1-3)Gal(b1-4)GlcNAc(b1-3)Gal(b1-4)GlcNAc(b1-3)Gal(b1-4)GlcNAc(b1-3)Gal(b1-4)GlcNAc(b1-2)Man(a1-3)[Gal(b1-4)GlcNAc(b1-3)Gal(b1-4)GlcNAc(b1-3)Gal(b1-4)GlcNAc(b1-3)Gal(b1-4)GlcNAc(b1-3)Gal(b1-4)GlcNAc(b1-2)Man(a1-6)]Man(b1-4)GlcNAc(b1-4)GlcNAc
# In short: as §1
# [5] = molecular target: Gal(b1-4)GlcNAc(b1-3)Gal(b1-4)GlcNAc(b1-3)Gal(b1-4)GlcNAc(b1-3)Gal(b1-4)GlcNAc(b1-3)Gal(b1-4)GlcNAc(b1-2)Man(a1-3)[Gal(b1-4)GlcNAc(b1-3)Gal(b1-4)GlcNAc(b1-3)Gal(b1-4)GlcNAc(b1-3)Gal(b1-4)GlcNAc(b1-3)Gal(b1-4)GlcNAc(b1-2)Man(a1-6)]Man(b1-4)GlcNAc(b1-4)[Fuc(a1-6)]GlcNAc
# In short: as §1
# [6] = molecular target: Gal6S(b1-3)GlcNAc6S
# In short: as §1
# [7] = molecular target: GalNAc(b1-4)GlcNAc
# In short: as §1
# [8] = molecular target: GalNAc3S(b1-4)GlcNAc
# In short: as §1
# [9] = molecular target: GlcNAc(a1-3)Gal(b1-4)GlcNAc
# In short: as §1
# [10] = molecular target: GlcNAc(b1-3)Gal(b1-4)GlcNAc(b1-3)Gal(b1-4)GlcNAc(b1-3)Gal(b1-4)GlcNAc(b1-3)Gal(b1-4)GlcNAc(b1-2)Man(a1-3)[GlcNAc(b1-3)Gal(b1-4)GlcNAc(b1-3)Gal(b1-4)GlcNAc(b1-3)Gal(b1-4)GlcNAc(b1-3)Gal(b1-4)GlcNAc(b1-2)Man(a1-6)]Man(b1-4)GlcNAc(b1-4)[Fuc(a1-6)]GlcNAc
# In short: as §1
# [11] = molecular target: GlcNAc(b1-3)GalNAc
# In short: as §1
# [12] = molecular target: Man(a1-2)Man(a1-3)Man
# In short: as §1
# [13] = molecular target: Neu5Ac(a2-3)Gal
# In short: as §1
# [14] = molecular target: Neu5Ac(a2-3)Gal(b1-3)GalNAc
# In short: as §1
# [15] = molecular target: Neu5Ac(a2-3)Gal(b1-3)GlcNAc(b1-3)Gal(b1-4)GlcNAc
# In short: as §1
# [16] = molecular target: Neu5Ac(a2-3)Gal(b1-3)[Neu5Ac(a2-6)]GlcNAc(b1-3)[Fuc(a1-3)[Gal(b1-4)]GlcNAc(b1-6)]Gal(b1-4)Glc
# In short: as §1
# [17] = molecular target: Neu5Ac(a2-3)Gal(b1-4)GlcNAc(b1-3)Gal(b1-4)GlcNAc(b1-3)Gal(b1-4)GlcNAc(b1-2)Man(a1-3)[Neu5Ac(a2-3)Gal(b1-4)GlcNAc(b1-3)Gal(b1-4)GlcNAc(b1-3)Gal(b1-4)GlcNAc(b1-2)Man(a1-6)]GalNAc
# In short: as §1
# [18] = molecular target: Neu5Ac(a2-3)Gal(b1-4)[Fuc(a1-3)]GlcNAc(b1-3)GalNAc
# In short: as §1
# [19] = molecular target: Neu5Ac(a2-3)Gal6S(b1-4)[Fuc(a1-3)]GlcNAc
# In short: as §1
# [20] = molecular target: Neu5Ac(a2-6)Gal(b1-3)GlcNAc(b1-3)[Gal(b1-4)GlcNAc(b1-6)]Gal(b1-4)Glc
# In short: as §1
# [21] = molecular target: Neu5Ac(a2-6)Gal(b1-4)GlcNAc(b1-2)Man(a1-6)[GlcNAc(b1-2)Man(a1-3)]Man(b1-4)GlcNAc(b1-4)GlcNAc
# In short: as §1
# [22] = molecular target: Neu5Ac(a2-6)Gal(b1-4)GlcNAc(b1-3)Gal(b1-4)[Fuc(a1-3)]GlcNAc(b1-3)Gal(b1-4)[Fuc(a1-3)]GlcNAc
# In short: as §1
# [23] = molecular target: Neu5Ac(a2-8)Neu5Ac
# In short: as §1
# [24] = molecular target: Neu5Gc(a2-3)Gal(b1-3)[Fuc(a1-4)]GlcNAc
# In short: as §1
# [25] = molecular target: Neu5Gc(a2-3)Gal(b1-4)GlcNAc(b1-3)Gal(b1-4)GlcNAc(b1-2)Man(a1-3)[Neu5Gc(a2-3)Gal(b1-4)GlcNAc(b1-3)Gal(b1-4)GlcNAc(b1-2)Man(a1-6)]Man(b1-4)GlcNAc(b1-4)GlcNAc
# In short: as §1
binder,measurement,setting,value
GS7807H-bfa-490-18-490 (Bacteroides fragilis) (protein) GNLEEMNIDPDNATQTHPKLLLTQICMNAFKRGTDGMYATKKVIQADGESADQYYKWTRGSFGYYDNLRNVQKMGEEAERVNAPVYTALTKFFRAYYFYELTLRFGDIPYSQALKGEKEEIYTPEYDAQEDVFAGILQELREADEILANDASVIDGDIIYNGNSTQWRKLINSFRLKVLMTLSNHTTVGNINIASEFKNIATNSPLMNSLADNGQLVYLDQQGNRYPQFNAQWSGYYMDDTFIQRMRERRDPRLFIFSAQTNKGKTEGKPIDDFSSYEGGDPAAPYSDAIIKVSEGTISPINDRFRTDPIVEPTMLMGYAELQQILAEAVVRGWISGNAQTYYEKGIRASFSFYETHAKDYAGYLNENAVAQYLKEPLVDFTQASGTEEQIERIIMQKYLVTFYQGNWDSFYEQLRTGYPDFRRPAGTEIPKRWMYPQGEYDNNGTNVETAITRQFGAGNDKINQATWWQKKS,glycan array binding signal (z-score),[1],2.19
same,glycan array binding signal (z-score),[2],2.51
same,glycan array binding signal (z-score),[3],2.08
same,glycan array binding signal (z-score),[4],1.71
same,glycan array binding signal (z-score),[5],2.17
same,glycan array binding signal (z-score),[6],1.52
same,glycan array binding signal (z-score),[7],0.462
same,glycan array binding signal (z-score),[8],-0.743
same,glycan array binding signal (z-score),[9],-0.677
same,glycan array binding signal (z-score),[10],4.28
same,glycan array binding signal (z-score),[11],-0.454
same,glycan array binding signal (z-score),[12],0.369
same,glycan array binding signal (z-score),[13],-0.022
same,glycan array binding signal (z-score),[14],-0.368
same,glycan array binding signal (z-score),[15],-0.526
same,glycan array binding signal (z-score),[16],-0.176
same,glycan array binding signal (z-score),[17],9.02
same,glycan array binding signal (z-score),[18],5.66
same,glycan array binding signal (z-score),[19],-0.29
same,glycan array binding signal (z-score),[20],0.078
same,glycan array binding signal (z-score),[21],-0.141
same,glycan array binding signal (z-score),[22],-0.32
same,glycan array binding signal (z-score),[23],-0.459
same,glycan array binding signal (z-score),[24],-0.469
same,glycan array binding signal (z-score),[25],-0.11
